Measurements from PubChem BioAssay.
Calls of active or inactive are those of the source. Unless noted, the rule behind the calls is not given here.

Key:
[1] = test system: Wnt5a (protein binding on small-molecule microarray); assay: small molecules binding Wnt5a protein – biophysical, small-molecule microarray, 635/667 nm fluorescence, primary screen (AID 1142); conditions: 635 nm fluorescence, higher = more signal;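 note: fluorescence read at 667 nm with signal to noise per printed feature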
[2] = ATP-based viability of Huh7 replicon cells – cell-based, CellTiter-Glo luminescence, basal, 48 h, cytotoxicity control for HCV replication inhibitor project, primary screen (AID 1143); conditions: higher = more signal, called active from +8 up or from −8 down;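 note: Huh7 hepatoma cells carrying a hepatitis C replication reporter with no stimulus; test concentration not given here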
[3] = Pseudomonas biofilm growth suppression – PAO1 strain, BacTiter-Glo luminescence, LB-PBS, primary screen (AID 1144); conditions: P. aeruginosa PAO1 biofilm, 12 h, higher = more signal
[4] = basal CRE-LacZ reporter activity in PC12 – cell-based, unstimulated, primary screen (AID 1145); conditions: no forskolin, luminescence, 4.5 h, higher = more signal, called active from +8 up or from −8 down
[5] = forskolin-driven CRE-LacZ activity in PC12 – cell-based, CRE-LacZ reporter, forskolin-stimulated, primary screen (AID 1146); conditions: luminescence, 4.5 h, higher = more signal, called active from +8 up or from −8 down;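 note: PC12 cells with 6xCRE LacZ reporter stimulated by forskolin 10 µM; beta-galactosidase reporter signal reflecting CREB driven transcription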
[6] = biological target: Streptavidin (Streptomyces avidinii) (UniProt P22629); assay: compounds binding control protein streptavidin – biophysical, small-molecule microarray, 635/667 nm fluorescence, artefact control for SMM compound annotation, primary screen (AID 1147); conditions: higher = more signal;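 note: signal reflects streptavidin binding to arrayed compounds as a control protein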
[7] = probe aInhba binding on compound microarray – biochemical, small-molecule microarray, 635/667 nm fluorescence, primary screen (AID 1148); conditions: higher = more signal;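 note: score merges 667nm spot fluorescence with signal-to-noise for antibody binding to printed compounds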
Torsin-1A (Homo sapiens) [8] = biological target: Torsin-1A (Homo sapiens) (UniProt O14656); assay: TOR1A wild-type binding on microarray – cell lysate, small-molecule microarray, lysate, 635/667 nm, primary screen (AID 1149); conditions: COS7 hTOR1A-WT lysate, 635 nm fluorescence, higher = more signal
Torsin-1A (Homo sapiens) [9] = biological target: Torsin-1A (Homo sapiens) (UniProt O14656); assay: torsin A mutant lysate binding on microarrays – cell lysate, small-molecule microarray, COS7 lysate, 635/667 nm fluorescence, primary screen (AID 1150); conditions: COS7 hTOR1A mutant lysate, 635 nm fluorescence, higher = more signal;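 note: score pools 667 nm emission and signal to noise measuring lysate protein binding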
[10] = test system: Sonic hedgehog protein (Shh); assay: Sonic hedgehog microarray binding compounds – biochemical, small-molecule microarray, 635/667 nm fluorescence, primary screen (AID 1151); conditions: 635 nm fluorescence, higher = more signal;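 note: Shh protein binding to compounds spotted on small-molecule microarray slides; score combines spot fluorescence intensity with signal-to-noise across triplicate slides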

Streptavidin (Streptomyces avidinii), sequence (P22629 whole entry, looked up): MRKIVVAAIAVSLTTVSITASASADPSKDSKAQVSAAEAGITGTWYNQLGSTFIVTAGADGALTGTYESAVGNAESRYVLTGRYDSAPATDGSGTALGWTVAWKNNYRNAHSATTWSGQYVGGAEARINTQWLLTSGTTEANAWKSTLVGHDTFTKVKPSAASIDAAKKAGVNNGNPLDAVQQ
Torsin-1A (Homo sapiens), sequence (O14656 whole entry, looked up): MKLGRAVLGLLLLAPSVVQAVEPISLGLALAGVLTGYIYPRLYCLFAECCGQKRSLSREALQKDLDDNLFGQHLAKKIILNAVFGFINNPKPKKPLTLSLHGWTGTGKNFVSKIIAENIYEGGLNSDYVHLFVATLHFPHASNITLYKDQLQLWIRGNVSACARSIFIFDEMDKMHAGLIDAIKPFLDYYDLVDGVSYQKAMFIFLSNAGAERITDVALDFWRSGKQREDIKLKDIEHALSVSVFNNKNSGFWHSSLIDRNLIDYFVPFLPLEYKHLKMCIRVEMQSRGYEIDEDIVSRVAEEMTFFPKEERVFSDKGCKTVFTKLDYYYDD

CC1CC/C=C\[C@H]2OC34C=CCN(Cn5nnc6ccccc65)C(=O)[C@H]3N(C(CO)C(C)C)C(=O)[C@@H]4C2C(=O)O1 (stereo not given in full)
composite z-score [1]: -0.347
z-score [2]: 0.154 (inactive)
z-score [3]: -0.246 (inactive)
z-score [4]: -1.03 (inactive)
z-score [5]: -1.05 (inactive)
composite z-score [6]: -0.24
composite z-score [7]: -0.159
composite z-score (Torsin-1A (Homo sapiens) [8]): -1.45
composite z-score (Torsin-1A (Homo sapiens) [9]): -1.12
composite z-score [10]: 0.627

C=CCOC(=O)[C@H]1[C@@H]2C(=O)O[C@@H](c3ccccc3)[C@@H](c3ccccc3)N2[C@@H](c2ccc(OCCOC(=O)[C@@H]3C[C@@H]4C(=O)N[C@@H](CCCC[N+](C)(C)C)C(=O)N4[C@@H]3c3ccc(O)cc3)cc2)[C@]12C(=O)Nc1ccccc12
composite z-score [1]: 0.444
z-score [2]: -2.47 (inactive)
z-score [3]: -1.19 (inactive)
z-score [4]: -1.07 (inactive)
z-score [5]: -1.48 (inactive)
composite z-score [6]: -0.0862
composite z-score [7]: -0.0494
composite z-score (Torsin-1A (Homo sapiens) [8]): 1.67
composite z-score (Torsin-1A (Homo sapiens) [9]): 1.23
composite z-score [10]: 2.06

O=C1O[C@@H](c2ccccc2)[C@@H](c2ccccc2)N2[C@@H](c3ccccc3OCCO)[C@]3(C(=O)Nc4ccc(C#CC5=CCCCC5)cc43)[C@@H](C(=O)Nc3nc4ccccc4s3)[C@H]12
composite z-score [1]: 0.799
z-score [2]: -4.3 (inactive)
z-score [3]: -1.15 (inactive)
z-score [4]: -0.191 (inactive)
z-score [5]: 0.447 (inactive)
composite z-score [6]: 1.1
composite z-score [7]: 0.0516
composite z-score (Torsin-1A (Homo sapiens) [8]): -0.271
composite z-score (Torsin-1A (Homo sapiens) [9]): 0.335
composite z-score [10]: 0.988

C#CCNC(=O)[C@H](Cc1ccccc1)NC(=O)CCC(=O)O
composite z-score [1]: -0.0994
z-score [2]: 0.0187 (inactive)
z-score [3]: 0.743 (inactive)
z-score [4]: 0.656 (inactive)
z-score [5]: 0.301 (inactive)
composite z-score [6]: -0.869
composite z-score [7]: -0.146
composite z-score (Torsin-1A (Homo sapiens) [8]): 0.119
composite z-score (Torsin-1A (Homo sapiens) [9]): 0.544
composite z-score [10]: -0.192

CN(C)C(=O)[C@]1(Cc2ccccc2N=[N+]=[N-])N=C(c2ccc(OCCCO)cc2)O[C@@H]1c1ccccc1
composite z-score [1]: 0.8
z-score [2]: -4.59 (inactive)
z-score [3]: 1.77 (inactive)
z-score [4]: 0.69 (inactive)
z-score [5]: -2.15 (inactive)
composite z-score [6]: 1.4
composite z-score [7]: 0.0928
composite z-score (Torsin-1A (Homo sapiens) [8]): -0.09
composite z-score (Torsin-1A (Homo sapiens) [9]): 0.902
composite z-score [10]: 0.0763

COc1ccc(NN2C(C(O)c3ccc([N+](=O)[O-])cc3)C=CC3C(=O)N(C4CCCCC4)C(=O)C32)cc1 (stereo not given)
composite z-score [1]: -0.0777
z-score [2]: -0.416 (inactive)
z-score [3]: -1.05 (inactive)
z-score [4]: -0.667 (inactive)
z-score [5]: -0.441 (inactive)
composite z-score [6]: 1.99
composite z-score [7]: 0.199
composite z-score (Torsin-1A (Homo sapiens) [8]): -0.233
composite z-score (Torsin-1A (Homo sapiens) [9]): 0.382
composite z-score [10]: -0.49
